Bioassay records from PubChem.
AmpC inh no detg: blocks E. coli AmpC beta-lactamase in detergent-free assay | P00811 | AmpC nitrocefin hydrolysis, absorbance 480 nm, 0.0001% Triton | AID 485341 | 0.52% of 330,000 active | Potency, µM (top dose mostly 57.1 µM), for the others: at the top dose activity change, negative = inhibition, usual class: inhibitors;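 also: plate controls were no compound for no effect and no enzyme for full effect; nearly all actives have a fitted effect of over 20% in size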
Target sequence (P00811 whole entry, looked up): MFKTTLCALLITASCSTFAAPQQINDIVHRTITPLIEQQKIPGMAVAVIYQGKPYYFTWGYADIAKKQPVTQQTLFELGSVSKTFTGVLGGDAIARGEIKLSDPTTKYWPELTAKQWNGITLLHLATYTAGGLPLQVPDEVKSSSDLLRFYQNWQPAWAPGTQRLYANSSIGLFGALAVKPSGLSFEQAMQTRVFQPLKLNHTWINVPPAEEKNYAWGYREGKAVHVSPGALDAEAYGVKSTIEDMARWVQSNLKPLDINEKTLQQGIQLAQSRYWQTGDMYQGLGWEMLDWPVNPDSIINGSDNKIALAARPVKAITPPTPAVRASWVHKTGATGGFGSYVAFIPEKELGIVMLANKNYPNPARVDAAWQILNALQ
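20 mM phosphate pH 7.0 + 0.01% (detergent screen) or 0.0001% Triton X-100; 5.3 nM AmpC reagent; cpd preinc 15 min RT; nitrocefin (800 uM stock) to start; A480 q20 s × 4 min; Activity was normalised to no-enzyme and no-compound control wells.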
AmpC detergent: inhibitors of E. coli AmpC beta-lactamase with detergent; P00811; AmpC hydrolysis of nitrocefin, absorbance 480 nm, 0.01% Triton; Potency, µM (highest dose often 114 µM), for the others: top-dose activity change, negative = inhibition, hits mostly inhibitors; 0.041% of 370,000 active;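 also: 0% = no-compound wells and -100% = no-enzyme wells; nearly all actives have a fitted effect of over 25% in size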
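20 mM phosphate pH 7.0 + 0.01% (detergent screen) or 0.0001% Triton X-100; 5.3 nM AmpC reagent; cpd preinc 15 min RT; nitrocefin (800 uM stock) to start; A480 q20 s × 4 min; Activity was normalised to no-enzyme and no-compound control wells.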
Pf growth 48h: inhibits P. falciparum growth in the first generation, 48 h; P. falciparum luciferase growth in erythrocytes, 48 h; 5.9% of 310,000 active; Potency, µM (titrated, usually from 28.7 µM), without a hit: at the top dose activity change, negative = inhibition, hits mostly inhibitors; also: % is scaled to controls: 0 for no effect and ±100 for the full control effect
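Luciferase-expressing parasites in RBCs, 2% Hct / 0.1% parasitemia final; RPMI 1640 + 0.5% Albumax; 37 C, 5% CO2, one generation; luminescence read-out, lower signal = inhibition.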
Pf growth 96h: P. falciparum growth inhibition at 96 hours. AID 504834. 6.9% of 320,000 active. P. falciparum luciferase reporter growth, 96 h. Potency, µM (highest dose often 28.7 µM), without a hit: at the top dose activity change, negative = inhibition, actives largely listed as inhibitors; also: % is scaled to controls: 0 for no effect and ±100 for the full control effect
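Delayed-death screen, second-generation endpoint: infected erythrocytes, 2% hematocrit, 0.05% parasitemia final; 96 hours at 37 C, 5% CO2; luciferase detection reagent; luminescence decrease equals reduced growth.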
SARS PLpro yeast: SARS-CoV PLP inhibition in yeast; S. cerevisiae expressing SARS-CoV PLpro, growth rescue; Potency, µM (doses to about 32.9 µM), without a hit: top-dose activity, positive = growth rescue, hits mostly activators; 0.19% of 330,000 active; AID 485353; calls by dose curve; also: 0% is about no effect; nearly all actives have a fitted effect of over 55% in size
Sm TGR block: blocks Schistosoma mansoni thioredoxin glutathione reductase; Q962Y6; purified TGR, DTNB reduction, TNB absorbance 405 nm; Potency, µM (titrated, usually from 114 µM), for the others: at the highest dose activity change, negative = inhibition, most hits filed as inhibitors; 3% of 360,000 active; also: % is scaled to controls: 0 for no effect and ±100 for the full control effect; nearly all actives have a fitted effect of over 60% in size
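First, TGR (20 nM dispensed) and NADPH were mixed with compound. Second, a 15 min room-temperature incubation followed. Third, further NADPH and then DTNB were added to start the reaction. Finally, TNB absorbance was monitored kinetically.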
* hit, by the source's call; ? = inconclusive; / = no result given; [ ] = remark or other dose. This is a sample that favours compounds with a hit; in the whole collection about 12% have one here. Unless noted, calls follow the shape of the dose curve; as a rule, active = well fitted curve in the direction sought with a large enough effect; inconclusive = small, poorly fitted or top-dose-only effect, or another doubt; inactive = no such curve, though single readings can be large; an effect the other way counts as inactive or inconclusive. Potency is read from the fitted curve at half-maximal effect.

SMILES | AmpC inh no detg | AmpC detergent | Pf growth 48h | Pf growth 96h | SARS PLpro yeast | Sm TGR block
COc1cccc(C(=O)c2cc3cc(Cl)ccc3[nH]2)c1 | -32.1% | 0.2% | 120.9% | ? | -0.7% | 20.6%
COc1cccc(-c2nc(CS(=O)(=O)CC(=O)Nc3cccc(C)c3C)c(C)o2)c1 | 44.7µM* | ? | 1.4% | ? | -12.9% | ?
FC(F)(F)c1ccc(Oc2ccc3ccccc3c2Br)nc1 | -21.4% | ? | ? | 2.94µM* | -40.0% | 6.8%
Cc1ccnc2c(N3C(=O)C4C5C=CC(C5)C4(C)C3=O)cccc12 (configuration not stated) | 7.08µM* | ? | 7.9% | ? | 6.5% | -2.0%
Cn1c(=O)c(C(=O)CN2CC(=O)Nc3ccccc32)c(N)n(Cc2ccccc2)c1=O | -26.4% | ? | -32.5% | 5.22µM* | -3.3% | -28.8%
O=C(Nc1cccc(S(=O)(=O)N2CCCC2)c1)c1cc(S(=O)(=O)N2CCOCC2)ccc1F | 9.6% | -1.4% | 9.28µM* | ? | 6.9% | 3.8%
O=C(CSc1ccc(Cl)cc1)c1ccco1 | -30.9% | -4.9% | 17.4% | ? | -7.3% | 5.62µM*
O=C(c1ccc(S(=O)(=O)N2CCCCC2)cc1)N1CCc2ccccc2C1 | 44.0% | 1.5% | ? | 3.29µM* | 0.5% | -0.5%[57.1 µM]
CNS(=O)(=O)c1cccc(C(=O)OCc2cc(C(C)=O)ccc2OC)c1 | -23.4% | -2.2% | 56.4% | 13.8% | -4.4% | 2.82µM*
CN1C(=O)C(O)(CC(=O)c2ccccc2O)c2cc(Br)ccc21 (configuration not stated) | 0.9% | ? | ? | 1.17µM* | -10.4% | -13.4%
CCOc1ccccc1NC(=O)CSc1ccc([N+](=O)[O-])cc1 | ? | -0.9% | 2.94µM* | 2.33µM* | 1.6% | -25.8%
CCCS(=O)(=O)c1nc(S(=O)(=O)c2ccc(C)cc2)c(N2CCCC2)s1 | -21.6% | 0.6% | 11.7µM* | / | 10.6% | -1.9%
COc1cc(OC)cc(OCC(O)Cn2cnc3cc(C)c(C)cc32)c1 (configuration not stated) | 77.1% | ? | / | 10.4µM* | 1.2% | 5.2%
CC1(C)CC(=O)C=C(Nc2ccc(Cl)cc2)C1 | -16.6% | 0.9% | -7.9%[0.00184 µM] | ? | -0.6% | 0.5%
O=C(CSc1nnc(-c2ccncc2)n1Cc1ccco1)Nc1nccs1 | -13.1% | -5.4% | 13.7% | 7.38µM* | ? | -22.5%
CC(C)CNC(=O)CSc1nc(-c2cccs2)cc(C(F)(F)F)n1 | -9.4% | -5.4% | ? | 8.4% | -0.4% | 2.5%
CCCCN(C)CCCNC(=O)C1(O)c2ccccc2NC(=O)N1c1ccc(Cl)cc1 (configuration not stated) | -16.3% | -0.4% | 3.1%[0.00184 µM] | 4.15µM* | 1.5% | -17.6%
CCOc1ccc(S(=O)(=O)O)c2cccnc12 | / | / | 3.7% | -10.7% | / | /
Cc1ccccc1CSCCNC(=O)Nc1ccccc1 | -1.7%[2.29 µM] | -6.0% | ? | -8.0% | -1.3% | -2.7%
CCn1cc(C(=O)NCCCN2CCCC(C)C2)c(=O)c2cc(S(=O)(=O)N(C)C3CCCCC3)ccc21 (configuration not stated) | 60.6% | -9.7% | ? | 11.7µM* | 2.7% | -13.3%
COCC(C)NC(=O)Cc1ccc(F)cc1 (configuration not stated) | -5.2% | -7.7% | -15.4% | 9.28µM* | 23.1% | -8.8%
CC(=O)OCC1=C(C(=O)O)N2C(=O)C(NC(=O)C(C)Cn3nc(C)c(Cl)c3C)C2SC1 (configuration not stated) | -7.7% | -8.9% | -20.0% | 35.5% | -3.1% | 28.2µM*
COc1ccc2oc(=O)c(C(=O)N3CCN(c4ccc(C)cc4)CC3)cc2c1 | / | 1.4% | / | / | / | 10.3%
Cc1cc(-c2ccccc2)n(-c2ccccc2)n1 | -10.4% | -7.9% | 39.3% | 11.8% | 9.5% | ?
Nc1nnc(SCC(=O)N2CCc3ccccc32)n1-c1ccccc1 | -5.3% | 1.4% | 1.2% | -3.4% | 2.7% | -0.7%
SMILES | AmpC inh no detg | AmpC detergent | Pf growth 48h | Pf growth 96h | SARS PLpro yeast | Sm TGR block
CCN(CC)S(=O)(=O)c1ccc(C)c(NC(=O)CNc2cccc(S(=O)(=O)N3CCCC3)c2)c1 | -28.5% | 0.0% | 11.7µM* | -17.1% | 2.1% | 0.5%
CC1CCN(C(=O)/C(=C/c2ccccc2Cl)c2ccccc2)CC1 | -6.7% | -6.0% | -66.1% | ? | -22.6% | 8.4%
CC1(C)C(=O)OC(c2cccn2-c2ccc([N+](=O)[O-])cc2)C(C)(C)C1=O (configuration not stated) | 1.0% | ? | 6.6% | 3.7% | -15.3% | 2.0%
Cc1ccccc1-c1cc(=O)c2c(O)cccc2o1 | -37.6% | 11.5% | 61.1% | -7.3% | -3.4% | 1.8%
O=C(CCSc1ccc(Cl)cc1)c1ccco1 | -14.4% | 0.9% | -11.2% | ? | -1.5% | 1µM*
COc1ccc(C(=O)Nc2nc3ccc(S(C)(=O)=O)cc3s2)cc1OC | -34.7% | 3.5% | 15.1% | 5.86µM* | -0.4% | 6.4%
CC(C)(C)Nc1nc(Cl)nc(NC2CCCCC2)n1 | -15.2% | 5.8% | -18.7% | 13.1µM* | -1.3% | -0.8%
Cc1ccccc1Nc1c(-c2ccc(O)cc2)nc2c(C)cccn12 | / | -6.4% | / | / | / | 3.4%
Cc1ccc(-n2nnnc2SCC(=O)Nc2ncc(Cc3ccccc3Cl)s2)cc1 | -8.0% | 2.2% | -1.9% | -5.6% | -10.2% | 8.6%
COc1ccc(C(=O)N(CN2CCCC2=O)c2ccccc2OC)cc1OC | 0.1% | -3.4% | 2.5% | 0.0041µM* | 0.4% | 4.4%
Cc1ccc(NC(=O)CN(Cc2ccco2)Cc2ccccc2O)cc1C | -32.4% | -0.2% | ? | ? | -10.6% | -9.4%
CC(NC(=O)CSc1nc2sc3c(c2c(=O)n1-c1ccccc1)CCCC3)c1ccccc1 (configuration not stated) | -14.3% | ? | 11.7µM* | -24.7% | -2.0% | -16.6%
CC(=O)N1CCc2c(sc3c2c(=O)n(Cc2ccccc2)c(=O)n3CC(=O)NCC2CCCO2)C1 (configuration not stated) | 52.7% | -10.8% | 0.37µM* | 15.0% | 1.0% | 1.9%
Cc1nn2c(NCc3ccccn3)cc(C(C)C)nc2c1-c1ccccc1 | -2.0% | -0.7% | 1.65µM* | 1.65µM* | 0.7% | -4.4%
O=S(=O)(c1ccccc1)N1CCN(c2ncccn2)CC1 | -16.3% | ? | 4.4% | / | 4.7% | 0.3%
CCN(CC)S(=O)(=O)c1ccc(N2CCOCC2)c(NC(=O)c2ccc3c(c2)OCCO3)c1 | 54.5% | ? | ? | ? | -8.9% | -1.9%
CS(=O)(=O)c1nc(S(=O)(=O)c2ccc(Cl)cc2)c(NCCCn2ccnc2)s1 | 23.6% | -0.5% | -14.3% | 5.86µM* | 0.7% | -22.6%
CCSc1nnc(SCC(=O)c2c(N)n(C)c(=O)n(C)c2=O)s1 | -17.5% | -7.4% | ? | 4.15µM* | -2.6% | -5.3%
O=C(OC(C(=O)NC1CCCC1)c1ccccn1)c1cccs1 (configuration not stated) | -20.4% | -4.3% | 5.6% | 18.9% | -4.3% | 1.7%
Cn1c(N)c(C(=O)COC(=O)Cc2ccc(Br)cc2)c(=O)n(C)c1=O | -5.6% | / | / | / | -28.9% | /
